This note sets out measurements from PubChem BioAssay (NCATS).

Molecules are shown by their SMILES. This is one part of the list. Records with an inconclusive call do not appear. The source made the active and inactive calls. Calls follow the shape of the full dose curve.
% is scaled to controls: 0 for no effect and ±100 for the full control effect; potency is read from the fitted curve at half-maximal effect.

In this assay the target is Polyprotein P1234 (Chikungunya virus (strain S27-African prototype)) (UniProt Q8JUX6). Put plainly: Secondary cell base assay for inhibitors of NSP2Pro Chikungunya virus (CHIKV) (AID 1964100). Also: nearly all actives have a fitted effect of over 70% in size. Conditions: cell-based CHIKV nsP2 protease reporter assay; series mostly up to 51.1 µM; activity change, negative = inhibition: at the top concentration. An excerpt:
PI: Natalia J. Martinez Ph.D.
National Center for Advancing Translational Sciences (NCATS),
National Institute of Health (NIH), Rockville, Maryland
Chikungunya virus (CHIKV) is a mosquito-borne RNA virus that has emerged as one of the most important global arboviral threats in the last decade. Although the first CHIKV vaccine has recently been FDA approved for use in healthy adults at increased risk, to date, there are no available antiviral drugs for CHIKV infection. CHIKV nsP2 protease plays a crucial role in the processing of the viral polypeptide precursor to release enzymes required for viral replication, thus making it a promising drug target for antiviral discovery. Here, we established a high-throughput pipeline to identify small molecule inhibitors of nsP2 proteolytic activity. The pipeline is composed of a suite of 1,536-well in vitro assays to support quantitative high-throughput (qHTS) screening campaigns. Specifically, we developed a fluorescence resonance energy transfer (FRET)-based assay using a fluorogenic peptide substrate encompassing an endogenous cleavage site and purified recombinant protease domain (nsP2pro). Using this assay, we interrogated ~37,000 small molecules, including those in drug repurposing libraries as well as chemically diverse and medicinal chemistry-friendly compounds. Hits were selected for follow-up validation against full-length nsP2 and an additional peptide. FRET-based 1,536-well assays for papain, hepatitis C virus NS3-4A, and human furin proteases were implemented to characterize compound selectivity. […] Novel compounds were identified to be potential nsP2 inhibitors and molecular docking analyses were performed to explain the binding mode of selected hits. In vitro antiviral activity was evaluated for a subset of compounds using a high-throughput CHIKV infection assay. To our knowledge, the pipeline presented here is unprecedented for CHIKV antiviral discovery research.
Described herein is the secondary cell-based assay using a reporter construct. Construct cloning was produced by gene synthesis (GeneScript). The Split Nluc reporter construct was cloned into the NheI/EcoRI sites of pcDNA3.1 (+). The Nterm HiBiT (86b) and Cterm LgBiT (11S) sequences of the Split Nluc reporter were separated by a flexible loop containing the nsp3/4 cleavage site ([…]) or a flexible loop without a cleavage site (12X GlySer). nsP2pro expression construct (amino acids 220-798, accession #MT933050) was cloned into the NheI/EcoRI sites of pcDNA3.1 (+) and contained a C-terminal Flag/6xHis tag. The gene synthesis of the Split Nluc reporter and West Nile Virus (WNV) NS2B/NS3 protease expression constructs was performed by Synbio Technologies. The Split Nluc reporter construct included the N-terminal HiBiT (86b) and C-terminal LgBiT (11S) sequences, separated by a loop containing the WNV NS2B/NS3 cleavage site ([…]). The WNV NS2B/NS3 protease expression construct (amino acids 1375-1693, accession #NC_009942) contained a C-terminal Flag/6xHis tag. Both constructs were cloned into the XbaI/AgeI sites of pcDNA3.4.
PROTOCOL TABLE (as described by Inglese J, Shamu CE and Guy RK. 2007)
SEQUENCE No. (e.g., 1, 2, 3, etc.); […] (e.g., Cells, Incubation, Reagent, etc.); VALUE; DESCRIPTION.
1a; Cell Transfection; Lipofectamine 2000.
1b; Cell; 4 uL; Aurora 1536-well, white, tissue culture plate.
2; Incubation; 4 hr; 37C, 5% CO2, 95% humidity.
3; Compound; 20 nL; Echo 650 Liquid Handler.
4; Incubation; overnight; 37C, 55 CO2, 95% humidity.
5; Reagent; 4 uL; Nano-Glo Luciferase assay system.
6; Centrifugation; 2 sec.
7; Detection; Luminescence; ViewLux plate reader (PerkinElmer).
NOTES (numbers refer to sequence numbers above).
1a. […]
For `C[C@@H]1O[C@@H](O[C@@H]2[C@@H](O)[C@H](OCCc3ccc(O)c(O)c3)O[C@H](CO[C@@H]3O[C@H](CO)[C@@H](O)[C@H](O)[C@H]3O)[C@H]2OC(=O)/C=C/c2ccc(O)c(O)c2)[C@H](O)[C@H](O)[C@H]1O`, the “activity change, negative = inhibition” value was 6.92% (inactive). The same measure, in the same setting: the same measure for `C[C@@H]1[C@H](O)[C@@H]2OC(=O)C3=C2[C@H](CCC3)[C@@]12C[C@@H](c1ccoc1)OC2=O`: 13.6% [at 33.5 µM] (inactive); for `CO[C@]1(NC(=O)CSC(F)F)C(=O)N2C(C(=O)O)=C(CSc3nnnn3CCO)CO[C@H]21`: -3.23% (inactive); for `C=Cc1c(C)c2cc3nc(cc4[nH]c(cc5nc(cc1[nH]2)C(C)=C5CCC(=O)O)c(CCC(=O)OC)c4C)[C@@]1(C)C3=CC=C(C(=O)OC)[C@H]1C(=O)OC`: 7.15% (inactive). The same measure, in the same setting: the same measure for `COC([CH2][Hg])CNC(=O)c1ccccc1OCC(=O)O` (centres undefined): -12.4% (inactive). Turning to `Cn1nnnc1Sc1ncnc2n[nH]c(-c3cccc(S(C)(=O)=O)c3)c12`, the Potency was 11.2 µM (active). For `CCc1ccccc1NC(=O)c1cnn(-c2ccc(F)cc2)c1C1CCNCC1`, the “activity change, negative = inhibition” value is 1.05% (inactive). `CCOc1ccc(N(Cc2ccccc2)C(=O)c2nc(S(C)(=O)=O)ncc2Cl)cc1`: the Potency is 2.31 µM (active). As to `C[C@@H]1C[C@@H](O)[C@@]23CO[C@]2(CO)C[C@@H](O)CC3[C@@]12CC(c1ccoc1)OC2=O` (some centres undefined), the “activity change, negative = inhibition” value was -7.47% [at 33.5 µM] (inactive).

As for `CCOc1ccc(NC(=O)c2c(NC(=O)Cc3ccccc3)sc3c2CCC(C)C3)cc1` (centres undefined), the “activity change, negative = inhibition” value is -16.6% (inactive). The same measure, in the same setting: the same measure for `Cc1cc(C)cc(NC(=O)CSc2oc(-c3ccccc3)nc2S(=O)(=O)c2ccc(Cl)cc2)c1`: 167% (inactive); for `Cc1c(S(=O)(=O)O)oc2c1C(=O)C(=O)c1c-2ccc2c1CCCC2(C)C`: -3.37% (inactive); for `C=CC(=O)c1ccc2ccccc2c1`: -6.82% (inactive). On the same count and under the same terms, the value for `Oc1ccc(OC2CCCCO2)cc1` (centres undefined) was -6.43% (inactive); that for `CC(=O)N[C@@H](C(=O)O[C@H]1CCC(C)(C)[C@@H]2CCC3=C(COC3=O)[C@@]12C)C(C)C` was 8.89% [at 33.5 µM] (inactive); that for `CCOc1ccc(NC(=O)c2c(NC(=O)Cc3ccccc3)sc3c2CCCCC3)cc1` was 31.1% (inactive). On the same count and under the same terms, the value for `CC1=C(/C=C/C(C)=C/C=C/C(C)=C/C=C/C=C(C)/C=C/C=C(C)/C=C/C2=C(C)CCCC2(C)C)C(C)(C)CCC1` was -2.28% (inactive); that for `CCC(C)C(=O)OC1C(C)C2(O)C(C=C(CO)CC3(O)C(=O)C(C)=CC32)C2C(C)(C)C12OC(=O)C(C)C` (centres undefined) was 273% [at 17.6 µM] (inactive); that for `Cc1ccc(N[S+](=O)([O-])c2cc3c(cc2N[C@@H](C)CO)NC(=O)CC3)cc1N[C@@H](C)CO` was 0.443% (inactive).
